# Results reported in PubChem BioAssay (EPA / NIEHS).
# “And” between values parts separate entries of the source, which are not always exact repeats. Equal entries are not always repeated. A structure can be active in one record and inactive in another. The source made the active and inactive calls. The calls were made as follows: active = hit-call score of the fitted dose curve at least 0.9, where 1 is the maximum; inactive = score below 0.9.
# Read-out: Tumor necrosis factor (Homo sapiens) (UniProt P01375)
# Assay: BSK_LPS_TNFa: BioMAP Diversity Plus: LPS Assay for Tumour Necrosis Factor alpha (TNFa) Biomarker Activity (AID 2283085);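 as to AC50: TNFa protein level quantified by ELISA in the co-culture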
# Conditions: primary human HUVEC with PBMC; actives raise or lower the signal
# Summary of the method: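 Primary human vascular co-culture of HUVEC and PBMC; TNFa ELISA 24 h after treatment, analysed as increase or decrease relative to DMSO control.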
# Sequence of Tumor necrosis factor (Homo sapiens) (P01375 whole entry, looked up): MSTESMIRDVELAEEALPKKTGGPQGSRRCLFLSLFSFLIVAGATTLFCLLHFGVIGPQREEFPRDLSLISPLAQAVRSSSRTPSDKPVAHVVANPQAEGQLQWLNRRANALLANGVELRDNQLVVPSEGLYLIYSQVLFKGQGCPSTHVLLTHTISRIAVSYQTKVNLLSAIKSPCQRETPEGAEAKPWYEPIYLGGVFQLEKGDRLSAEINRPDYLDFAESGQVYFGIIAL
Structure (SMILES),outcome,AC50
O=C(O)CCC(F)(F)C(F)(F)C(F)(F)C(F)(F)C(F)(F)F,inactive,–
COc1cccc(O)c1,inactive,–
NC(=NCCCCCCN=C(N)/N=C(\N)Nc1ccc(Cl)cc1)/N=C(\N)Nc1ccc(Cl)cc1,–,20.5 µM (active)
Clc1ccc(Nc2nnc(Cc3ccncc3)c3ccccc23)cc1,inactive,–
O=C(CC(=O)C(F)(F)C(F)(F)C(F)(F)F)c1cccs1,inactive,15.2 µM (active)
CCCCCCCCCCCCCCCCCC[N+](C)(C)Cc1ccccc1,–,3.58 µM (active)
Oc1c(Cl)cc(Cl)cc1Sc1cc(Cl)cc(Cl)c1O,–,29.9 µM (active) and 30 µM (active)
CCCCCCCCCCCC,–,28.7 µM (active) and 20.7 µM (active)
O=C(O)C(F)(F)OC(F)(F)C(F)(F)OC(F)(F)C(F)(F)OC(F)(F)C(F)(F)C(F)(F)C(F)(F)F,–,50 µM (active) and 46.4 µM (active)
OCCN1CN(CCO)CN(CCO)C1,–,36.6 µM (active)
Cc1cccc2c1ccc1ccccc12,inactive,–
O=P(O)(O)CCC(F)(F)C(F)(F)C(F)(F)C(F)(F)C(F)(F)C(F)(F)F,inactive,–
O=C(NCc1ncc(C(F)(F)F)cc1Cl)c1c(Cl)cccc1Cl,inactive,–
CCCCCCCCCCCCOS(=O)(=O)O,inactive,–
O=C(CCCN1CCC(O)(c2ccc(Cl)cc2)CC1)c1ccc(F)cc1,inactive,–
CCCCCCCCCCCCCCC,inactive,–
O=S(=O)(O)C(F)(F)C(F)(F)C(F)(F)C(F)(F)C(F)(F)C(F)(F)C(F)(F)C(F)(F)C(F)(F)C(F)(F)F,–,8.87 µM (active) and 13.3 µM (active)
OCC(F)(F)C(F)(F)C(F)(F)C(F)(F)C(F)(F)C(F)(F)C(F)(F)C(F)(F)C(F)(F)C(F)(F)C(F)(F)F,inactive,1.01 µM (active)
CN(Cc1cnc2nc(N)nc(N)c2n1)c1ccc(C(=O)N[C@@H](CCC(=O)O)C(=O)O)cc1,inactive,–
Cc1ccc(N=Nc2c(O)ccc3ccccc23)c(C)c1,inactive,–
CN(CCO)S(=O)(=O)C(F)(F)C(F)(F)C(F)(F)C(F)(F)C(F)(F)C(F)(F)C(F)(F)C(F)(F)F,inactive,–
O=P(O)(O)CCC(F)(F)C(F)(F)C(F)(F)C(F)(F)C(F)(F)C(F)(F)C(F)(F)C(F)(F)F,inactive,–
O=C(c1ccccc1)c1ccccc1,inactive,–
Cc1[nH]nc2c1N=C(c1ccccc1Cl)c1cc([N+](=O)[O-])ccc1N2,–,4.86 µM (active)
OCC(CO)(CBr)CBr,inactive,–
O=C1c2ccc(O)c(O)c2C(=O)c2c(O)ccc(O)c21,inactive,–
COC1=CC(=O)C[C@@H](C)[C@]12Oc1c(Cl)c(OC)cc(OC)c1C2=O,inactive,–
N=C(N)c1ccc(OCCCCCOc2ccc(C(=N)N)cc2)cc1,inactive,–

# Read-out: Vascular cell adhesion molecule 1 (VCAM1), VCAM1 (gene 7412)
# Assay: BSK_LPS_VCAM1: BioMAP Diversity Plus: LPS Assay for Vascular cell adhesion molecule 1 (VCAM1) Biomarker Activity (AID 2283086)
# Conditions: primary human HUVEC with PBMC; actives raise or lower the signal
# Summary of the method: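 Primary human vascular co-culture (umbilical vein endothelium plus PBMC) stimulated with LPS received chemical; 24 h later VCAM-1 was read by ELISA. Overt cytotoxicity was assessed by sulforhodamine B staining of parallel cultures at the same time point.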
Structure (SMILES),outcome,AC50
O=C(O)CCC(F)(F)C(F)(F)C(F)(F)C(F)(F)C(F)(F)F,inactive,–
COc1cccc(O)c1,inactive,–
NC(=NCCCCCCN=C(N)/N=C(\N)Nc1ccc(Cl)cc1)/N=C(\N)Nc1ccc(Cl)cc1,–,6.08 µM (active)
Clc1ccc(Nc2nnc(Cc3ccncc3)c3ccccc23)cc1,inactive,–
O=C(CC(=O)C(F)(F)C(F)(F)C(F)(F)F)c1cccs1,–,45.7 µM (active) and 46.4 µM (active)
CCCCCCCCCCCCCCCCCC[N+](C)(C)Cc1ccccc1,–,3.09 µM (active)
Oc1c(Cl)cc(Cl)cc1Sc1cc(Cl)cc(Cl)c1O,–,32.9 µM (active) and 30.9 µM (active)
CCCCCCCCCCCC,–,33 µM (active) and 31 µM (active)
O=C(O)C(F)(F)OC(F)(F)C(F)(F)OC(F)(F)C(F)(F)OC(F)(F)C(F)(F)C(F)(F)C(F)(F)F,–,45.6 µM (active) and 48.4 µM (active)
OCCN1CN(CCO)CN(CCO)C1,–,31.1 µM (active)
Cc1cccc2c1ccc1ccccc12,inactive,–
O=P(O)(O)CCC(F)(F)C(F)(F)C(F)(F)C(F)(F)C(F)(F)C(F)(F)F,inactive,–
O=C(NCc1ncc(C(F)(F)F)cc1Cl)c1c(Cl)cccc1Cl,inactive,–
CCCCCCCCCCCCOS(=O)(=O)O,inactive,–
O=C(CCCN1CCC(O)(c2ccc(Cl)cc2)CC1)c1ccc(F)cc1,inactive,–
CCCCCCCCCCCCCCC,inactive,–
O=S(=O)(O)C(F)(F)C(F)(F)C(F)(F)C(F)(F)C(F)(F)C(F)(F)C(F)(F)C(F)(F)C(F)(F)C(F)(F)F,inactive,–
OCC(F)(F)C(F)(F)C(F)(F)C(F)(F)C(F)(F)C(F)(F)C(F)(F)C(F)(F)C(F)(F)C(F)(F)C(F)(F)F,inactive,–
CN(Cc1cnc2nc(N)nc(N)c2n1)c1ccc(C(=O)N[C@@H](CCC(=O)O)C(=O)O)cc1,inactive,–
Cc1ccc(N=Nc2c(O)ccc3ccccc23)c(C)c1,inactive,–
CN(CCO)S(=O)(=O)C(F)(F)C(F)(F)C(F)(F)C(F)(F)C(F)(F)C(F)(F)C(F)(F)C(F)(F)F,inactive,–
O=P(O)(O)CCC(F)(F)C(F)(F)C(F)(F)C(F)(F)C(F)(F)C(F)(F)C(F)(F)C(F)(F)F,inactive,–
O=C(c1ccccc1)c1ccccc1,inactive,–
Cc1[nH]nc2c1N=C(c1ccccc1Cl)c1cc([N+](=O)[O-])ccc1N2,–,3.99 µM (active)
OCC(CO)(CBr)CBr,inactive,–
O=C1c2ccc(O)c(O)c2C(=O)c2c(O)ccc(O)c21,inactive,–
COC1=CC(=O)C[C@@H](C)[C@]12Oc1c(Cl)c(OC)cc(OC)c1C2=O,inactive,–
N=C(N)c1ccc(OCCCCCOc2ccc(C(=N)N)cc2)cc1,inactive,–
